KDM5B inhibitor: Primary screen for KDM5B Histone Demethylases FDH-coupled qHTS; Lysine-specific demethylase 5B (Homo sapiens), Q9UGL1; KDM5B demethylase, FDH-coupled NADH fluorescence (FDH is formaldehyde dehydrogenase); Potency, µM (top dose mostly 57.7 µM), most hits filed as inhibitors; 220,000 compounds, 2.6% hits; AID 1347165, 2019; active = well fitted inhibition curve with a large enough effect; inconclusive = small, poorly fitted or top-dose-only effect; inactive = no such curve, though single readings can be large or run the other way; also: potency is read from the fitted curve at half-maximal effect; 0% is about no effect; nearly all actives have a fitted effect of over 70% in size
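KDM5BΔAP (200 nM final) in 50 mM HEPES pH 7.5, 0.01% Tween-20 was preincubated 10 min at RT with compound over a concentration range. Substrate mix (H3K4me3 12.5 µM, α-KG 25 µM, Fe²⁺, ascorbate, NAD⁺, FDH) was added, and NADH fluorescence change over 30 min gave dose-response curves.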
IP6K1 inh: Primary qHTS assay for small molecule inhibitors of Inositol hexaphosphate kinase 1 (IP6K1); IP6K1 kinase, ADP-Glo luminescence, 2 h; hits give low values; Inositol hexakisphosphate kinase 1 (Homo sapiens), Q92551; 140,000 compounds, 0.81% hits; AID 1645851, 2021; activity change, % (series mostly up to about 58 µM); in the data active = activity change below about -25%; also: % is scaled to controls: 0 for no effect and ±100 for the full control effect
Target sequence (Q92551 whole entry, looked up): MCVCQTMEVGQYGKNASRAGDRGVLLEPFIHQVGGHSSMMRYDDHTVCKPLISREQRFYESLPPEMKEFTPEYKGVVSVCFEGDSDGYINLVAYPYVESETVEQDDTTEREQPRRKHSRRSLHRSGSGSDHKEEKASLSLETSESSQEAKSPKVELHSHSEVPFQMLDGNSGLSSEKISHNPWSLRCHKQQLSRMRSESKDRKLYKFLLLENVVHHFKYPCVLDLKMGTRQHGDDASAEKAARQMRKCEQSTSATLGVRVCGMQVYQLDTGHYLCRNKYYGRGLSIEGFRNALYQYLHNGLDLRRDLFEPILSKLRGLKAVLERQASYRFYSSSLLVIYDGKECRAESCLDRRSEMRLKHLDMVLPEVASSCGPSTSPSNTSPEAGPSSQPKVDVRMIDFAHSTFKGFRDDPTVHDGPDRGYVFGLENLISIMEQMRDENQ
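ADP-Glo luminescence measures ADP made by human IP6K1 during a 2 h RT reaction with ATP/IP6 (mix at 1.3 mM/130 uM); top library doses 57.5 and 19.1 uM final.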
Active calls of the source: *; i = inactive; ? = inconclusive; / = no result shown. Hits are enriched below; roughly 2.8% of the tested compounds scored in any of these assays.

SMILES	KDM5B inhibitor	IP6K1 inh
COc1ccccc1CNC(=O)C(C)(C)c1ccccc1	i	/
CN(Cc1cccc(N2CCN(C(=O)OC(C)(C)C)CC2)c1)[S+](C)(=O)[O-]	/	-2
COc1ccc(-c2cc3nc4c(c(=O)n3[nH]2)CN(C(=O)CN(C)S(=O)(=O)c2cnc[nH]2)CC4)cc1	25µM*	-10
O=C(Nc1ccccc1F)c1ccc(-c2ccccc2)cc1	i	/
CCCOc1ccc(OC(=O)c2c(-c3ccccc3Cl)noc2C)cc1	i	-20
O=C(NCc1ccc(F)cc1)c1nc(-c2cccc(F)c2)c2cnccn12	i	11
Cc1cccc(Nc2nc(C(=O)NC3CCCCC3)cs2)c1	i	/
CCCc1noc(-c2cccn3c(CNC(=O)CCC4CCCC4)nnc23)n1	?	5
O=C(c1cnccn1)N1CCC([C@@H]2CNC[C@H]2CO)CC1	14µM*	-2
COCCNC(=O)CS(=O)Cc1nc(-c2cccc(C)c2)oc1C (stereo not drawn)	i	/
COc1cc(Cl)c(C)cc1NC(=O)CSc1ncc(S(=O)(=O)c2ccc(C(C)(C)C)cc2)c(=O)[nH]1	i	-9
Cc1ccc(-c2ccc3nnc(CNC(=O)c4cccc(C(F)(F)F)c4)n3n2)cc1	32µM*	-3
CCn1ncc(N2CCC(NC(=O)c3cccc(C)c3)CC2)cc1=O	i	12
CN1CCC2(C1)CN(Cc1ccccc1)c1ccc(C(=O)NCc3cccs3)cc12 (stereo not drawn)	35µM*	2
COCc1ccc2c(c1)c(OC(C)(C)C(=O)NCCCN1CCCC1=O)nn2CCC(C)C	?	-6
CN(C)CCNC(=O)c1nc2nc(-c3ccccc3)c(-c3ccncc3)cc2n1C	22µM*	13
O=C(Nc1ccc(-c2nnc3n2CCCC3)cc1)C1CCCC1	i	11
COc1ncc(-c2nccc3c(=O)cc(N4CCN(C)CC4)oc23)cn1	35µM*	9
CCc1ccccc1-n1nc(-c2c(C)nc3scc(CC(=O)NCCC(C)C)n3c2=O)cc1C	25µM*	0
CC(C)NC(=O)C[C@@H]1C[C@H]2O[C@H](CNCc3ccccc3OC(F)(F)F)[C@@H](O)[C@H]2O1	i	5
COCCN1CCCC(c2[nH]ccc2C(=O)NCCc2nc3ccccc3[nH]2)C1 (stereo not drawn)	i	26
O=C(c1ccccc1)N1CCC[C@H]1c1nc(-c2ccc(F)cc2)no1	i	0
COCC1(CNC(=O)c2nc3ccccc3[nH]2)C[C@@H](O)[C@@H](O)C1 (stereo partly drawn)	35µM*	13
Cc1nn(-c2ccccc2)c2c1C(C)N(CC1CN(C(=O)Nc3ccc(Cl)cc3)C1)C2=O (stereo not drawn)	/	16
CNC(=O)N1CCC(C2CCN(C(=O)c3ccco3)C2)CC1 (stereo not drawn)	i	17
SMILES	KDM5B inhibitor	IP6K1 inh
O=C(NC1CCN(c2cc(-c3ccc(F)cc3)[nH]n2)CC1)c1cccc2[nH]ccc12	32µM*	7
COc1cc(Cl)c(C)cc1NC(=O)Cn1ccn2nc(-c3ccccc3)c(CO)c2c1=O	16µM*	10
CCOc1ccc(NC(=O)CCNc2c(C)nc3cnccn23)cc1	20µM*	26
Cc1ccc(C(=O)NC2CCc3nnc(C4CC4)n3CC2)c(=O)[nH]1 (stereo not drawn)	32µM*	-7
O=C1CC2CCN(C(=O)c3ccccc3)CC2CCN1 (stereo not drawn)	28µM*	-11
CC(C)CN1C(=O)COC[C@@H]1[C@H](O)c1ccc(NC(=O)C2CCC2)cc1	i	-13
Cc1ccc(NC(=O)N2C[C@@H](Oc3cccnc3)C[C@H]2C(=O)N2CCOCC2)cc1C	i	1
COCC(=O)N1CC(CNc2ccccc2)C2(C1)CN(c1ccccc1)C2 (stereo not drawn)	i	4
Cn1nccc1-c1nccc2c(=O)cc(N3CCOCC3)oc12	35µM*	2
CC(=O)Oc1ccc2c(=O)c(-c3ccc(Cl)cc3)coc2c1	i	/
CC1=C[C@@H](CN)[C@H](C(C)C)C[C@H]1Cc1nc2ccc(Cl)cc2[nH]1	i	28
Cc1cc(NC(=O)c2ccc([N+](=O)[O-])o2)cc(-c2nc3cc(C(C)C)ccc3o2)c1O	i	/
Cc1ccc(Cl)cc1N1CCN(C(=O)c2cn(C)c3ccc(S(=O)(=O)N4CCCC4)cc3c2=O)CC1	?	9
Cc1oc(-c2ccccc2)nc1C(=O)N(C)C(C)C(C)(C)C (stereo not drawn)	i	/
O=C(OCc1cccc(COC(=O)c2ccc(OCC3CCCO3)cc2)c1)c1ccc(OCC2CCCO2)cc1 (stereo not drawn)	i	/
CCc1cccc2c(C(CC(=O)NCc3ccco3)c3ccc(C)cc3)c[nH]c12 (stereo not drawn)	28µM*	-14
N#CCSc1ccnc(SCC#N)n1	i	/
Cc1cc(Br)ccc1NC(=O)CCS(=O)(=O)c1cccc2nsnc12	?	7
O=C(Nc1cnc(-c2cccc(Cl)c2)nc1)c1ccc(F)cc1F	i	-3
COC(=O)[C@H](NC(=O)Nc1ccc(C)c(C)c1)C(C)C	i	/
COc1ccccc1CCC(=O)N[C@@H]1CN(c2ncccn2)C[C@H]1CN(C)C	32µM*	3
CC(C)c1noc([C@@H]2Cc3nc[nH]c3CN2Cc2ccc(F)cc2)n1	28µM*	-10
O=C(COC(=O)C1CC(=O)N(NC(=O)c2ccccc2)C1)c1ccc(Br)cc1 (stereo not drawn)	i	/
O=C(NCCc1ccc(Cl)cc1)c1nc(-c2cccc(F)c2)c2cnccn12	28µM*	0
Cn1ncc2c(C(=O)NCc3cccnc3)cc(-c3ccc(Cl)nc3)nc21	45µM*	-5
SMILES	KDM5B inhibitor	IP6K1 inh
c1ccc(CNc2cc3c(cn2)CN(Cc2cccnc2)CCN3)cc1	?	-22
COC(=O)[C@@H]1Cc2ncn(Cc3ccc(OC)cc3)c2CN1CCCc1ccccc1	?	0
CC(C)NC(=O)CNC(=O)CCc1ncc(-c2ccccc2)o1	i	/
COc1cc(CNC(=O)c2cc3cn(C(C)C)cc3s2)cc(OC)c1	?	4
O=C(COc1ccccc1-n1cnnc1)NC1CCCc2c1[nH]c1ccccc21 (stereo not drawn)	i	0
CC(O)c1cc2n(n1)CCN(Cc1cc(=O)n3nc(C4CC4)sc3n1)C2 (stereo not drawn)	25µM*	-1
CS(=O)(=O)NC[C@H]1OC[C@@H](NCc2ccc(S(C)(=O)=O)cc2)[C@@H]1O	i	-2
COc1cc(F)ccc1-c1cc2c(nc1-c1ccccc1)nc(C(=O)NCCN(C)C)n2C	32µM*	4
O=C(CC1C(=O)NCCN1Cc1ccc(-c2ccccc2)cc1)NCc1ccco1 (stereo not drawn)	25µM*	-23
CCOC(=O)NC(CNC(=O)NCc1ccc(C(C)O)cc1)CC(C)C (stereo not drawn)	i	/
O=C(NCC1CN(Cc2ccccc2)CCO1)C1CCCCC1 (stereo not drawn)	i	/
Cc1ccc(C(=O)NC2CCN(c3cc(-c4ccc(F)cc4)[nH]n3)C2)cc1 (stereo not drawn)	?	0
Cc1ccc(OCCC2CCN(C(=O)Cc3cccnc3)C2)cc1 (stereo not drawn)	i	2
O=C(O)c1ccc(Nc2nc(-c3ccc(Cl)cc3)cs2)cc1O	i	/
Cc1cc(Cl)ccc1NC(=O)CSc1ncnc2ccccc12	i	/
COc1ccccc1CCC(=O)NC(C)C(=O)N1CCN(c2ccccn2)CC1 (stereo not drawn)	25µM*	5
CCNC(=O)c1cc(NC(=O)C(C)C)cc2nc(C)ccc12	25µM*	30

Bioassay records deposited in PubChem BioAssay by National Center for Advancing Translational Sciences (NCATS).
